# Where “and” joins values, the source holds several entries; their conditions need not be identical. Identical values can stand only once. In all, about 5,700 compounds went through this assay and about 85 (1%) were called active. Rule as the data show it: active = p53-positive nuclei above about 36% (passing the limit was not always enough); inactive = the rest. Shown is part of a subset that was picked to be rich in actives.
# Legend:
# [1] = p53 stabilisation in HPV-positive human cells, imaging, p53-positive nuclei imaging, 24 h, 48 h (AID 1508601); details: 24/48 h
# [2] = molecular target: Cellular tumor antigen p53 (Homo sapiens) (UniProt P04637); assay: as above; details: 24/48 h, stronger effect = higher value
# [3] = measured here: cell number at 24 h, Library stock concentration: 3.33 mM
# [4] = measured here: cell number at 24 h, Library stock concentration: 10 mM
# [5] = measured here: cell number at 48 h, Library stock concentration: 3.33 mM
# [6] = measured here: cell number at 48 h, Library stock concentration: 10 mM
# [7] = Library stock concentration: 3.33 mM
# [8] = Library stock concentration: 10 mM
# [9] = measured here: p53 positive nuclei at 24 h, Library stock concentration: 3.33 mM
# [10] = measured here: p53 positive nuclei at 24 h, Library stock concentration: 10 mM
# Chain of Cellular tumor antigen p53 (Homo sapiens) (P04637 whole entry, looked up): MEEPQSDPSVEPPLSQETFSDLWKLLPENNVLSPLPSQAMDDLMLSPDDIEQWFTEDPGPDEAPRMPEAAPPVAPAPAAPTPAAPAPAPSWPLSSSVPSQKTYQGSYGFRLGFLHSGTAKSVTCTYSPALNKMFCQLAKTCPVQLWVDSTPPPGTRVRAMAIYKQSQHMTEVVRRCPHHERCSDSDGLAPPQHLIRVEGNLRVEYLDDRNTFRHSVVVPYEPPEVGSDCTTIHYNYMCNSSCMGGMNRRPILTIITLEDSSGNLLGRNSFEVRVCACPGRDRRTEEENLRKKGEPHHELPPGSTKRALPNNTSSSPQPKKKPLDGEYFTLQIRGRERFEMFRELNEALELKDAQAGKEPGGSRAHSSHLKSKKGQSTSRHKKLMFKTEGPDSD
smiles,measurement,setting,value
Cn1cc(CNCC2CCN(c3ncc(C(=O)NO)cn3)CC2)c2ccccc21,"nuclei count, normalised","[1]; measured here: cell number at 24 h, Library stock concentration: 80 uM",71%
same,"nuclei count, normalised","[1]; measured here: cell number at 24 h, Library stock concentration: 400 uM",49.1%
same,"nuclei count, normalised","[1]; measured here: cell number at 24 h, Library stock concentration: 2 mM",40.5%
same,"nuclei count, normalised",[1]; [3],36.3%
same,"nuclei count, normalised",[1]; [4],37.2%
same,"nuclei count, normalised","[1]; measured here: cell number at 48 h, Library stock concentration: 80 uM",55.2%
same,"nuclei count, normalised","[1]; measured here: cell number at 48 h, Library stock concentration: 400 uM",24%
same,"nuclei count, normalised","[1]; measured here: cell number at 48 h, Library stock concentration: 2 mM",20.2%
same,"nuclei count, normalised",[1]; [5],20.7%
same,"nuclei count, normalised",[1]; [6],23.5%
same,"p53-positive nuclei, normalised",[2]; Library stock concentration: 80 uM,20.9% (inactive)
same,"p53-positive nuclei, normalised",[2]; Library stock concentration: 400 uM,102% (active)
same,"p53-positive nuclei, normalised",[2]; Library stock concentration: 2 mM,92.2% (active)
same,"p53-positive nuclei, normalised",[2]; [7],111% (active)
same,"p53-positive nuclei, normalised",[2]; [8],108% (active)
same,"p53-positive nuclei, normalised","[2]; measured here: p53 positive nuclei at 24 h, Library stock concentration: 80 uM",43.9%
same,"p53-positive nuclei, normalised","[2]; measured here: p53 positive nuclei at 24 h, Library stock concentration: 400 uM",92.9%
same,"p53-positive nuclei, normalised","[2]; measured here: p53 positive nuclei at 24 h, Library stock concentration: 2 mM",103%
same,"p53-positive nuclei, normalised",[2]; [9],96.9%
same,"p53-positive nuclei, normalised",[2]; [10],120%
CN1CCc2c(c3ccccc3n2Cc2ccc(C(=O)NO)cc2)C1,"nuclei count, normalised","[1]; measured here: cell number at 24 h, Library stock concentration: 46 uM",117%
same,"nuclei count, normalised","[1]; measured here: cell number at 24 h, Library stock concentration: 278 uM",120%
same,"nuclei count, normalised","[1]; measured here: cell number at 24 h, Library stock concentration: 1.67 mM",115%
same,"nuclei count, normalised",[1]; [3],110% and 92.2%
same,"nuclei count, normalised",[1]; [4],114%
same,"nuclei count, normalised","[1]; measured here: cell number at 48 h, Library stock concentration: 46 uM",119%
same,"nuclei count, normalised","[1]; measured here: cell number at 48 h, Library stock concentration: 278 uM",116%
same,"nuclei count, normalised","[1]; measured here: cell number at 48 h, Library stock concentration: 1.67 mM",110%
same,"nuclei count, normalised",[1]; [5],102% and 95.4%
same,"nuclei count, normalised",[1]; [6],107%
same,"p53-positive nuclei, normalised",[2]; Library stock concentration: 46 uM,-0.237% (inactive)
same,"p53-positive nuclei, normalised",[2]; Library stock concentration: 278 uM,0.0738% (inactive)
same,"p53-positive nuclei, normalised",[2]; Library stock concentration: 1.67 mM,0.201% (inactive)
same,"p53-positive nuclei, normalised",[2]; [7],-0.139% (inactive) and -0.349% (inactive)
same,"p53-positive nuclei, normalised",[2]; [8],-0.117% (inactive)
same,"p53-positive nuclei, normalised","[2]; measured here: p53 positive nuclei at 24 h, Library stock concentration: 46 uM",-0.158%
same,"p53-positive nuclei, normalised","[2]; measured here: p53 positive nuclei at 24 h, Library stock concentration: 278 uM",-0.207%
same,"p53-positive nuclei, normalised","[2]; measured here: p53 positive nuclei at 24 h, Library stock concentration: 1.67 mM",-0.0538%
same,"p53-positive nuclei, normalised",[2]; [9],-0.314% and -0.356%
same,"p53-positive nuclei, normalised",[2]; [10],-0.152%

# Reference: PubChem BioAssay AID1508601 (ICCB-Longwood Screening Facility, Harvard Medical School, 2020)
